Screens: PubChem BioAssay, The Scripps Research Institute Molecular Screening Center
This is a sample that favours compounds with a hit; in the whole collection about 2.9% have one here.
PAFAH1B2 FP inh: PAFAH1B2 (human) inhibition. 340,000 compounds, 1.2% hits. P68402. AID 492953. recombinant PAFAH1B2, FP-rhodamine activity probe, fluorescence polarization. inhibition, % at 3.39 µM;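 active = inhibition above the mean of all tested compounds plus 3 SD, cut at about 24% in these data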
Target sequence (P68402 whole entry, looked up): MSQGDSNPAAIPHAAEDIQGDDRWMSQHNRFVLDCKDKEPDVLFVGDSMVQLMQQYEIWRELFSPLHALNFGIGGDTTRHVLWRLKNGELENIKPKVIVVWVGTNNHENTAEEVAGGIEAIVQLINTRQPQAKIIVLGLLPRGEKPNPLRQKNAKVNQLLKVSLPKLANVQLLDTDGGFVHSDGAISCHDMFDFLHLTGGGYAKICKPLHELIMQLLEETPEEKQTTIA
Fam108B inh: counter-screen for RBBP9 inhibitors: inhibitors of mouse Fam108B; recombinant Fam108B, FP-Rh probe fluorescence polarization; inhibition, % at 9.51 µM; 300,000 compounds, 0.33% hits; AID 1947;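 active = inhibition above the screen mean inhibition plus 3 SD, computed separately per campaign, cut at about 18% in these data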;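 note: inhibitors lower polarization as less probe binds the enzyme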
PME-1 primary: blocks human protein phosphatase methylesterase 1; recombinant PME-1, FP-Rh probe fluorescence polarization; 320,000 compounds, 0.53% hits; Q9Y570; inhibition, % at 5.9 µM;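 active = inhibition above the campaign mean of all compounds plus 3 SD, cut at about 26% in these data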;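 note: competitive labeling of PME-1 active site by serine hydrolase directed probe; inhibitors block probe labeling so polarization falls and inhibition rises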
PAFAH2 FP inh: inhibitors of human PAFAH2; Q99487; 340,000 compounds, 0.99% hits; recombinant PAFAH2, FP-rhodamine activity probe, fluorescence polarization; inhibition, % at 3.39 µM;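 active = inhibition above the mean over all tested compounds plus 3 SD, cut at about 30% in these data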;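 note: inhibitors block probe labeling of enzyme so polarization drops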
PAFAH1B3 FP inh: blocks human PAF acetylhydrolase 1B catalytic subunit 3; Q15102; recombinant PAFAH1B3, FP-rhodamine probe, fluorescence polarization; inhibition, % at 3.39 µM; 340,000 compounds, 0.28% hits; AID 492972;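 active = inhibition above the screen-wide average of all tested compounds plus 3 SD, cut at about 25% in these data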
Target sequence (Q15102 whole entry, looked up): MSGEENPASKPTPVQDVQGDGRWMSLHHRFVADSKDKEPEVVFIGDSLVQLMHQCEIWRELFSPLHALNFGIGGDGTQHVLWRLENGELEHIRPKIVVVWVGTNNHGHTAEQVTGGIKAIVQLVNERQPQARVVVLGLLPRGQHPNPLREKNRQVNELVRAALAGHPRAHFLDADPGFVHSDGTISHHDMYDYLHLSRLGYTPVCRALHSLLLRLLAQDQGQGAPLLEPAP
pPAFAH FP inh: inhibitors of human plasma PAF acetylhydrolase (pPAFAH) | Q13093 | recombinant pPAFAH, FP-rhodamine probe fluorescence polarization | inhibition, % at 3.39 µM | 330,000 compounds, 1.5% hits;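 active = inhibition above the mean inhibition across the screen plus 3 SD, cut at about 25% in these data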;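 note: inhibitors block binding of the rhodamine activity-based probe so polarization drops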
Numbers stand for hits.

`CCSC1=N/C(=C\c2ccc(-c3ccccc3[N+](=O)[O-])o2)C(=O)S1` gave PAFAH1B2 FP inh inactive, Fam108B inh inactive, PME-1 primary inactive, PAFAH2 FP inh inactive, PAFAH1B3 FP inh inactive and pPAFAH FP inh inactive.
`CCN(C(=O)CSc1nncn1-c1ccccc1)C1CCS(=O)(=O)C1` (stereo not given) gave PAFAH1B2 FP inh inactive, Fam108B inh inactive, PME-1 primary inactive, PAFAH2 FP inh inactive, PAFAH1B3 FP inh inactive and pPAFAH FP inh inactive.
`Cc1ccccc1NC(=O)c1nn(C)c2c1CS(=O)(=O)c1ccccc1-2` gave PAFAH1B2 FP inh inactive, Fam108B inh inactive, PME-1 primary inactive, PAFAH2 FP inh inactive, PAFAH1B3 FP inh inactive and pPAFAH FP inh inactive.
For O=C(CCl)N(c1ccccc1)C1CCCCC1 the results were PAFAH1B2 FP inh 33, Fam108B inh inactive, PME-1 primary inactive, PAFAH2 FP inh inactive, PAFAH1B3 FP inh inactive and pPAFAH FP inh inactive.
COc1ccc(C(=O)N/C(=C/c2cccnc2)C(=O)Nc2cccc(C(C)=O)c2)cc1OC was read as PAFAH1B2 FP inh inactive, Fam108B inh inactive, PME-1 primary inactive, PAFAH2 FP inh inactive, PAFAH1B3 FP inh inactive and pPAFAH FP inh inactive.
Screening CCN(CC)C(=O)[C@H]1CC(CC(=O)NC/C=C(\C)CCC=C(C)C)C(=O)N2CCc3c([nH]c4ccccc34)[C@]12C (stereo not given in full) returned PAFAH1B2 FP inh inactive, PAFAH2 FP inh inactive, PAFAH1B3 FP inh inactive and pPAFAH FP inh 28.
Screening Cc1ccc(CNS(=O)(=O)c2ccc3c(c2)NC(=O)CO3)cc1 returned PAFAH1B2 FP inh 26, Fam108B inh inactive, PME-1 primary inactive, PAFAH2 FP inh inactive, PAFAH1B3 FP inh inactive and pPAFAH FP inh inactive.
For CC1CC(C)CN(C(=O)c2cccc3c2-c2ccccc2C3=O)C1 (stereo not given) the results were PAFAH1B2 FP inh 28, Fam108B inh inactive, PME-1 primary inactive, PAFAH2 FP inh inactive, PAFAH1B3 FP inh inactive and pPAFAH FP inh inactive.
Screening CCOc1cccc(=O)c2c(C)n(Cc3ccccc3)c(C)c12 returned PAFAH1B2 FP inh inactive, Fam108B inh inactive, PME-1 primary inactive, PAFAH2 FP inh inactive, PAFAH1B3 FP inh inactive and pPAFAH FP inh 27.
N#C/C(=C\c1coc2ccccc2c1=O)C(N)=S was read as PAFAH1B2 FP inh inactive, Fam108B inh inactive, PME-1 primary inactive, PAFAH2 FP inh inactive, PAFAH1B3 FP inh inactive and pPAFAH FP inh inactive.
Screening Cc1ccc(NC2=C(N3CCOCC3)C(=O)c3ccccc3C2=O)cc1 returned PAFAH1B2 FP inh inactive, Fam108B inh inactive, PME-1 primary inactive, PAFAH2 FP inh 33, PAFAH1B3 FP inh 33 and pPAFAH FP inh inactive.
For CC1(C)CC(=O)C(C=Nc2ccc(O)c(N=CC3=C(O)CC(C)(C)CC3=O)c2)=C(O)C1 the results were PAFAH1B2 FP inh inactive, Fam108B inh inactive, PME-1 primary inactive, PAFAH2 FP inh 55, PAFAH1B3 FP inh inactive and pPAFAH FP inh 33.
`O=C(N/N=C/c1cn(Cc2cccc(F)c2)c2ccccc12)c1cc(O)cc(O)c1` gave PAFAH1B2 FP inh 26, PAFAH2 FP inh inactive and PAFAH1B3 FP inh 44.
For CCCn1c(CCC(=O)Nc2ccccc2Cc2ccccc2)nc2cc(S(=O)(=O)N3CCOCC3)ccc21 the results were PAFAH1B2 FP inh inactive, Fam108B inh inactive, PME-1 primary 37, PAFAH2 FP inh inactive, PAFAH1B3 FP inh inactive and pPAFAH FP inh inactive.
Screening Cc1ccc(C)c(N2CCN(C(=O)c3ccc(Cn4c(=S)[nH]c5ccc(N6CCOCC6)cc5c4=O)cc3)CC2)c1 returned PAFAH1B2 FP inh inactive, Fam108B inh inactive, PME-1 primary inactive, PAFAH2 FP inh inactive, PAFAH1B3 FP inh inactive and pPAFAH FP inh 27.
Screening COc1ccc(NS(=O)(=O)c2cccc(C(=O)NNC(=O)CNC(=O)c3ccc(C)cc3)c2)cc1 returned PAFAH1B2 FP inh inactive, Fam108B inh inactive, PME-1 primary inactive, PAFAH2 FP inh inactive, PAFAH1B3 FP inh inactive and pPAFAH FP inh 34.
Cc1ccc(NC(=O)C(C)OC(=O)Cn2cnc3ccccc3c2=O)cc1 (stereo not given) was read as PAFAH1B2 FP inh inactive, Fam108B inh inactive, PME-1 primary inactive, PAFAH2 FP inh inactive, PAFAH1B3 FP inh inactive and pPAFAH FP inh inactive.
For O=C(CCNC(=O)C1CCN(S(=O)(=O)c2ccccc2)CC1)NCc1ccncc1 the results were PAFAH1B2 FP inh inactive, Fam108B inh inactive, PME-1 primary inactive, PAFAH2 FP inh inactive, PAFAH1B3 FP inh inactive and pPAFAH FP inh inactive.
Screening CCOc1ccc(S(=O)(=O)Nc2cccc(C(=O)NCC(c3ccc(OC)cc3)N3CCOCC3)c2)cc1 (stereo not given) returned PAFAH1B2 FP inh inactive, Fam108B inh inactive, PME-1 primary inactive, PAFAH2 FP inh inactive, PAFAH1B3 FP inh inactive and pPAFAH FP inh inactive.
For CCCC[C@@H]1C=C(C(=O)O)[C@H](c2ccc(C#N)cc2)N1S(=O)(=O)c1ccc(C)cc1 the results were PAFAH1B2 FP inh inactive, PAFAH2 FP inh inactive, PAFAH1B3 FP inh inactive and pPAFAH FP inh inactive.
Screening Cc1cccc(NS(=O)(=O)c2csc(C(N)=O)c2)c1C returned PAFAH1B2 FP inh inactive, Fam108B inh inactive, PME-1 primary inactive, PAFAH2 FP inh inactive, PAFAH1B3 FP inh inactive and pPAFAH FP inh 27.
For COc1ccc(S(=O)(=O)N2CCCCCC2)cc1NC(=O)Cc1cc(OC)c(OC)c(OC)c1 the results were PAFAH1B2 FP inh inactive, Fam108B inh inactive, PME-1 primary 57, PAFAH2 FP inh inactive, PAFAH1B3 FP inh inactive and pPAFAH FP inh inactive.
COc1ccc(C)cc1NC(=O)COC(=O)c1ccc2c(c1)OCCO2 was read as PAFAH1B2 FP inh inactive, PME-1 primary inactive, PAFAH2 FP inh inactive, PAFAH1B3 FP inh inactive and pPAFAH FP inh inactive.
CCN(CC)C(=O)[C@H]1C[C@H](CC(=O)NCc2ccco2)C(=O)N2CCc3c([nH]c4cc(CCC(=O)N(C)C)ccc34)[C@]12C was read as PAFAH1B2 FP inh inactive, PAFAH2 FP inh inactive, PAFAH1B3 FP inh inactive and pPAFAH FP inh inactive.
Screening C/C(=N/NS(=O)(=O)c1ccc(Cl)cc1)c1cccc(NC(=O)c2ccncc2)c1 returned PAFAH1B2 FP inh inactive, Fam108B inh inactive, PME-1 primary inactive, PAFAH2 FP inh inactive, PAFAH1B3 FP inh inactive and pPAFAH FP inh inactive.
Screening O=[N+]([O-])c1cccc(S(=O)(=O)NCCc2cccs2)c1 returned PAFAH1B2 FP inh inactive, Fam108B inh inactive, PME-1 primary inactive, PAFAH2 FP inh inactive, PAFAH1B3 FP inh inactive and pPAFAH FP inh inactive.
For CCc1cc2c(SCC(=O)NC3CC3)ncnc2s1 the results were PAFAH1B2 FP inh inactive, PAFAH2 FP inh inactive, PAFAH1B3 FP inh inactive and pPAFAH FP inh inactive.
Screening CC(=O)c1ccc(OCC(=O)N2CCN(S(=O)(=O)c3ccc(C)cc3C)CC2)cc1 returned PAFAH1B2 FP inh inactive, Fam108B inh inactive, PME-1 primary inactive, PAFAH2 FP inh inactive, PAFAH1B3 FP inh inactive and pPAFAH FP inh 31.9.
`COc1cccc(N(CC(=O)N2CCCC2)S(C)(=O)=O)c1` gave PAFAH1B2 FP inh inactive, Fam108B inh inactive, PME-1 primary inactive, PAFAH2 FP inh inactive, PAFAH1B3 FP inh inactive and pPAFAH FP inh inactive.
For COc1cc2nc(CN3CCN(S(=O)(=O)c4ccc(Cl)cc4)CC3)[nH]c(=O)c2cc1OC the results were PAFAH1B2 FP inh inactive, Fam108B inh inactive, PME-1 primary inactive, PAFAH2 FP inh inactive, PAFAH1B3 FP inh inactive and pPAFAH FP inh inactive.
